In PubChem BioAssay (NCI):
About 83,000 compounds went through this panel and 20% of them were active in at least one assay; those are over-represented in the sample as a whole.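 Assay: single dose, 48 h. Readout: percent growth (0 = no net growth; negative = cell death). Active: <10.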 A number with no mark means an inactive call. The source made the active and inactive calls.

Assays:
Experiment in all cases: NCI-60 one-dose screen, 48 h (100 = growth as untreated, 0 = no growth, -100 = all killed)
Settings in all cases: 10 µM unless noted
[1] = system: SK-MEL-2 melanoma
[2] = system: EKVX NSCLC
[3] = system: SN12C renal
[4] = system: UO-31 renal
[5] = system: TK-10 renal
[6] = system: ACHN renal
[7] = system: CAKI-1 renal
[8] = system: A498 renal
[9] = system: CCRF-CEM leukemia
[10] = system: MOLT-4 leukemia
[11] = system: SR leukemia
[12] = system: RPMI-8226 leukemia
[13] = system: OVCAR-8 ovarian
[14] = system: OVCAR-5 ovarian
[15] = system: OVCAR-4 ovarian
[16] = system: SK-OV-3 ovarian
[17] = system: IGROV1 ovarian
[18] = system: OVCAR-3 ovarian
[19] = system: HS 578T breast
[20] = system: NCI/ADR-RES ovarian

Row | SMILES | growth [1] | growth [2] | growth [3] | growth [4] | growth [5] | growth [6] | growth [7] | growth [8] | growth [9] | growth [10] | growth [11] | growth [12] | growth [13] | growth [14] | growth [15] | growth [16] | growth [17] | growth [18] | growth [19] | growth [20]
1 | O=C1N[C@@H]2[C@@H](O)[C@@H](O)[C@H](O)C[C@H]2c2cc3c(c(O)c21)OCCO3 | -48.7% (active) | -14.3% (active) | -9.95% (active) | -19.7% (active) | -11.9% (active) | -14.5% (active) | 4.9% (active) | -29.7% (active) | -6.07% (active) | -0.799% (active) | -2.37% (active) | -28% (active) | -13.8% (active) | 3% (active) | -8.78% (active) | -10.9% (active) | -16.7% (active) | -13% (active) | -9.44% (active) | -0.441% (active)
2 | CS(=O)(=O)Nc1cncc(-c2ccc3ncnc(Nc4ccc(F)c(Cl)c4)c3c2)c1 | 8.23% (active) | 0.905% (active) | 33.9% | 38.1% | -2.22% (active) | 32.3% | 44.7% | -7.33% (active) | 11.8% | -22.8% (active) | 23.3% | 15.7% | 47.1% | 33.3% | 63.4% | -0.027% (active) | -17.2% (active) | 22.1% | 3.01% (active) | 84%
3 | Cc1nn(-c2ccccc2)c(/N=C/N(C)C)c1/C=C/C(=O)c1ccc(Cl)cc1 | 99.4% | 77.4% | 82.5% | 78.1% | 104% | 102% | 50.4% | 92.6% | 66.6% | 60.9% | 23.4% | 6.91% (active) | 101% | 81.7% | 98.3% | 111% | 81.2% | 103% | 92.2% | 86.9%
4 | O=C(OC[C@@H]1CO1)c1cccc2c(=O)c3ccccc3[nH]c12 | -70.8% (active) | -16.8% (active) | -46.9% (active) | -20.7% (active) | -6.41% (active) | -41.2% (active) | -13.2% (active) | -44.4% (active) | 2.83% (active) | 1.32% (active) | 9.87% (active) | -11.7% (active) | -56% (active) | -21.4% (active) | -27% (active) | -38.5% (active) | -13.7% (active) | -25.7% (active) | -21.5% (active) | -16.3% (active)
5 | N/C(=N\c1nc2ccccc2s1)NC(=NC1CCCCC1)NC1CCCCC1 | 41% | 45.7% | 33.8% | 20.1% | 69.2% | 17.1% | 23.2% | 45.8% | -1.74% (active) | 4% (active) | 8.88% (active) | -30.4% (active) | 4.41% (active) | 24.6% | 26.7% | 74.9% | 14.4% | 57.6% | 37.8% | 15%
6 | COc1ccc(C(O)c2cc3c(N)c(C(=O)Nc4cccc(Cl)c4)sc3nc2C)cc1 (stereo not given) | 53.7% | 48.4% | 22.2% | 45.4% | 64% | 30.3% | 24.7% | 8.34% (active) | 8.82% (active) | 15.4% | 13.2% | 15.8% | 13.5% | 28.5% | 50.7% | 19% | 24.5% | 7.47% (active) | -8.06% (active) | 13.2%
7 | Clc1nccc2c(-c3csc(-c4c[nH]c5ccccc45)n3)c[nH]c12 | 79.5% | 63.2% | 59.2% | 25.9% | 55.8% | 24.4% | 52.3% | 32.7% | 31.1% | 40.5% | 11.3% | 51.4% | 56.5% | 107% | 68.9% | 58.8% | 68.6% | 68.6% | 45.2% | 53.1%
8 | CCCCCCC(CCCC)COC(=O)c1ccc(Cl)cc1 (stereo not given) | 109% | 112% | 105% | 98% | 110% | 110% | 100% | 93.9% | 105% | 98.8% | 99.1% | 108% | 109% | 115% | 99.4% | 107% | 111% | 114% | 109% | 115%
9 | c1ccc2cc(Cn3c[n+](Cc4ccc5ccccc5c4)c4ccccc43)ccc2c1 | -61.7% (active) | 13.9% | 5.14% (active) | 53.6% | -72% (active) | 46.2% | 84.7% | -2.59% (active) | -13.1% (active) | -27.1% (active) | -66.7% (active) | -53.6% (active) | -47.9% (active) | 22.3% | -14.9% (active) | -0.377% (active) | -42.4% (active) | -50.8% (active) | 3.56% (active) | 91.2%
10 | CC1(C)CC2=C3C=C[C@@H]4[C@@]5(C)CC[C@H](O)C(C)(C)[C@@H]5CC[C@@]4(C)[C@]3(C)CC[C@@]2(C(=O)O)CC1=O | 37.1% | 61.4% | 54.4% | 16.5% | 33.5% | 13% | 28.2% | 57% | 25.2% | 44.2% | 50.5% | 4.49% (active) | 62.6% | 99.5% | 38% | 75.9% | 35.3% | 22.2% | 73% | 61.2%
11 | COc1ccc(-c2oc(=O)ccc2-c2cc(OC)c(OC)c(OC)c2)cc1O | 39.9% | 49.5% | 36.8% | 21.9% | 61.6% | 56% | -11.6% (active) | -1.78% (active) | 4.14% (active) | 20.5% | 8.87% (active) | 14.6% | 23.1% | 35.7% | 47.6% | 28.3% | 29.8% | -59.3% (active) | -7.79% (active) | 29.1%
12 | O=C(O)C1CN(c2cccc(Cl)c2)N(c2cccc(Cl)c2)C1=O (stereo not given) | 94.7% | 96.9% | 89% | 72.2% | 105% | 95.6% | 92.8% | 110% | 107% | 88.8% | 85% | 107% | 93.2% | 75.3% | 96% | 88.9% | 89.8% | 87.1% | 91% | 93.9%
13 | C=C1C(=O)O[C@H]2[C@H]1CC/C(COC(=O)c1cc3cc(F)ccc3[nH]1)=C\CC[C@@]1(C)O[C@@H]21 | -69% (active) | -78.1% (active) | -42% (active) | -88.1% (active) | -94.9% (active) | -88.5% (active) | -90.8% (active) | -40.2% (active) | -31.9% (active) | -16.2% (active) | -5.71% (active) | -33.3% (active) | -42% (active) | -74.2% (active) | -68.2% (active) | 26.7% | -72.1% (active) | -85.5% (active) | -14.2% (active) | -20.2% (active)
14 | O=C(NCc1ccc2c(c1)OCO2)NCC1CCCC(CNC(=O)NCc2ccc3c(c2)OCO3)C1 (stereo not given) | 109% | 106% | 102% | 95.7% | 101% | 105% | 89.6% | 95.3% | 85.1% | 92.9% | 95.2% | 102% | 100% | 108% | 96.1% | 99.1% | 106% | 108% | 97.1% | 104%
15 | O=C1NC(=Nc2ccc(O)cc2)S/C1=C\c1cccs1 | 97.9% | 38.8% | 46.1% | 52.5% | 69.3% | 30.3% | 40.9% | 15.9% | 11.9% | 23.1% | 11.6% | 2.94% (active) | 48.5% | 84.5% | 48.8% | 62.6% | 38.5% | 8.01% (active) | 32.6% | 32.1%
